# Mcl1-Bid inh: Mcl-1/Bid binding inhibitors, primary screen, biochemical, TR-FRET, 1536-well; 220,000 compounds, 0.97% hits; TR-FRET Mcl-1/Bid-Dy647 peptide binding; AID 1021, 2008; inhibition, % at 21.7 µM;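 active = compounds that cut the binding signal by more than half at the single screening dose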;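 also: His-tagged Mcl-1 with europium anti-His antibody binding Bid BH3 peptide; 0% = Mcl-1 plus peptide wells and 100% = peptide-only wells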
# Target sequence (Q07820 whole entry, looked up): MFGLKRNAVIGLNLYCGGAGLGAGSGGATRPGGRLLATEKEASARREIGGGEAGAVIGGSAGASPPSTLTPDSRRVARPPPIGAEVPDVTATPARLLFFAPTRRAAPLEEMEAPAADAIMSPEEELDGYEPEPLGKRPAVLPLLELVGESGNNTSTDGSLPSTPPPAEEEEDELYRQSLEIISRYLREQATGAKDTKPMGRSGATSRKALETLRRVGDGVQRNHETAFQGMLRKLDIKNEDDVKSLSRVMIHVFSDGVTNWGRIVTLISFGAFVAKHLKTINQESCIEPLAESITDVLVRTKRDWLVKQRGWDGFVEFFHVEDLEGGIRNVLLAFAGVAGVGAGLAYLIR
# MCL1-BIM inh: inhibitors of MCL1 binding to BIM-BH3, primary screen, biochemical, fluorescence polarization. 320,000 compounds, 0.68% hits. inhibition, % at 10.9 µM. GST-MCL1 / FITC-Bim-BH3 fluorescence polarization. AID 2057, 2009;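 active = inhibition above the mean inhibition of all tested compounds plus 3 SD, set per campaign, cut at about 40% in these data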;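 also: 0% = DMSO wells and 100% = unlabeled Bim-BH3 peptide control; higher means more loss of mP so more displacement of Bim peptide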
# Mcl-1 Bim block: inhibitors of Bim peptide binding to Mcl-1, primary screen, biochemical, bead-based flow cytometry, multiplex; Bim peptide-Mcl-1 binding; inhibition, % at 10 µM; 190,000 compounds, 0.1% hits; in the data active = inhibition above about 40%;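 also: 0% = no compound tracer wells and 100% = peptide blocker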
# BCLXL inh: inhibitors of human Bcl-xL, primary screen, biochemical, fluorescence polarization, HTS; AID 2129, 2009; inhibition, % at 10.9 µM; 320,000 compounds, 0.7% hits; GST-Bcl-xL / FITC-Bim BH3 peptide fluorescence polarization;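 active = inhibition above the mean of all tested compounds plus 3 SD, cutoff set per campaign, cut at about 30% in these data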;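 also: 0% = DMSO wells and 100% = unlabeled Bim-BH3 peptide competitor; inhibitors lower millipolarization by displacing the labeled peptide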
# Target sequence (Q07817 whole entry, looked up): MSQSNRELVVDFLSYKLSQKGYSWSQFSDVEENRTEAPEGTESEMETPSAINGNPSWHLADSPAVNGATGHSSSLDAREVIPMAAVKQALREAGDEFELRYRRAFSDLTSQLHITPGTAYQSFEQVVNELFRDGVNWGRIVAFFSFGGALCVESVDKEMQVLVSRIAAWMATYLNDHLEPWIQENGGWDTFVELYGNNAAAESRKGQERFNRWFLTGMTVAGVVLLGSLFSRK
# Mcl1-Noxa inh: Mcl-1/Noxa binding inhibitors, primary screen, biochemical, TR-FRET, 1536-well. inhibition, % at 21.7 µM. TR-FRET Mcl-1/Noxa peptide binding, 2 h. 220,000 compounds, 1.5% hits. AID 1022, 2008. Induced myeloid leukemia cell differentiation protein Mcl-1 (Homo sapiens), Q07820;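 active = compounds that cut the protein-peptide binding signal by more than 50% relative to plate controls in a single-dose test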;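 also: His-tagged Mcl-1 with rhodamine Noxa BH3 peptide and terbium anti-His antibody; 0% = Mcl-1 plus Noxa peptide wells and 100% = peptide-only wells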
# GLD-1 RNA inh: GLD-1/TGE RNA complex disruptors, primary screen, biochemical, fluorescence polarization. inhibition, % at 5.96 µM. AID 2280, 2010. 320,000 compounds, 0.44% hits. purified GLD-1 + fluorescein TGE RNA;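 active = percent inhibition above a per-plate cutoff, the plate mean of test compounds plus 3 SD, cut at about 30% in these data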;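 also: 0% = DMSO wells with GLD-1 and probe and 100% = wells lacking GLD-1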
# * hit, by the source's call; x = no result given. Compounds with a hit are over-represented: about 2.3% of the library has one in this group of screens.
SMILES,Mcl1-Bid inh,MCL1-BIM inh,Mcl-1 Bim block,BCLXL inh,Mcl1-Noxa inh,GLD-1 RNA inh
O=C(CSc1nccc(=O)[nH]1)c1ccccc1Br,71*,12,-2,7,-9,0
COc1cccc(OCCCn2ccnc2)c1,x,5,x,4,x,-2
O=C(COC(=O)c1ccc2ccccc2c1)NCCCc1ccccc1,81*,4,-2,3,5,-1
CCCCOc1ccc(C(=O)N/C(=C\c2ccc([N+](=O)[O-])cc2)C(=O)OCc2ccco2)cc1,-8,-6,58*,0,7,1
COc1ccccc1C(=O)NC(=O)Cn1nc(C)c([N+](=O)[O-])c1C,x,1,x,-1,x,-2
CC(COc1ccccc1)N(CCCl)Cc1ccccc1 (stereo unspecified),55*,2,-1,-4,34,2
COc1ncc(C2=CC(=O)CC(C)(C)C2)cn1,x,3,x,3,x,6
CC(C)c1ccc(-c2nc3c([nH]2)c(=O)n(C)c(=O)n3C)cc1,-19,4,-3,3,-3,-3
CCOC(=O)CN1C(=O)S/C(=C\c2ccc(-c3cccc(C(=O)O)c3C)o2)C1=O,x,-4,x,0,x,1
Cc1ccccc1NC(=O)NCCCCc1ccccc1,x,3,x,4,x,-1
CCOC(=O)c1c(C)oc2c1c(CN1CCN(C(=O)OCC)CC1)c(O)c1ccccc12,62*,22,-8,14,98*,-2
CSCCC(NC(=O)c1ccccc1Cl)C(=O)NC1CCN(Cc2ccccc2)CC1 (stereo unspecified),x,2,x,-1,x,-5
Cc1ccccc1NC(=O)c1c(C)[nH]c(=S)c(C#N)c1-c1ccc(Cl)cc1,71*,-17,x,-7,-45,-14
O=C1C(C2=NC(C(=O)O)C3C(=O)N(c4ccc(Cl)cc4)C(=O)C23)=C(O)c2ccccc21 (stereo unspecified),-21,-1,-1,2,63*,2
N#CC(C(=O)Nc1ccc(Cl)cc1)=C1Nc2ccccc2N1,-2,2,1,2,51*,6
CN1CCc2c(sc(/N=C/c3ccco3)c2C(N)=O)C1,-20,46*,-2,46*,0,8
C/C(CC(=O)NC12CC3CC(CC(C3)C1)C2)=N\NC(=O)c1cnccn1,-13,13,1,6,-13,-7
Cc1ccc2nc(-c3ccc(NC(=O)COC(=O)c4ccc(=O)[nH]c4)cc3)sc2c1,50,-35,0,-10,63*,-3
COc1ccccc1N1CCN(C(=O)Cn2nc3n(C)c4ccccc4n3c(=O)c2=O)CC1,0,16,-1,2,2,31*
CC(C)C(=O)NC(=S)Nc1sc2c(c1C(N)=O)CCCC2,-80,22,0,14,64*,7
CC(C)c1cc[n+](-c2nc([O-])sc2C=O)cc1,-17,45*,0,42*,1,12
O=C(NC1CCN(Cc2ccccc2)CC1)c1cccc(Br)c1,x,0,x,0,x,-6
O=C(N/N=C(\CC(=O)c1cccs1)C(F)(F)F)c1ccncc1,66*,3,x,0,40,2
N#Cc1nc(COc2ccc(Br)cc2)oc1N1CCN(Cc2ccccc2)CC1,-26,x,-6,x,8,x
CC(=O)c1ccc(-c2ccc(C(=O)N(C)c3c(N)n(Cc4ccccc4)c(=O)[nH]c3=O)o2)cc1,x,-3,x,1,x,1
SMILES,Mcl1-Bid inh,MCL1-BIM inh,Mcl-1 Bim block,BCLXL inh,Mcl1-Noxa inh,GLD-1 RNA inh
Cc1ccc(OCC(=O)N(C)CC(=O)Nc2ccccc2Cl)c([N+](=O)[O-])n1,x,5,x,3,x,8
Cc1cc(C)cc(NC(=O)Oc2ccccc2N2CCCCC2)c1,-39,-2,x,-2,51*,1
Cc1cccc(NC(=O)C2CCCN(S(=O)(=O)c3ccc4[nH]c(=O)ccc4c3)C2)c1 (stereo unspecified),x,3,x,3,x,8
CCCc1cc(C(=O)Nc2ccc(C(=O)c3ccc(C)cc3)cc2)n(C)n1,x,5,x,6,x,4
CCn1c2ccccc2c2cc(NC(=O)CNCC3CCCO3)ccc21 (stereo unspecified),5,0,-1,0,52*,4
CSc1ccc(CN2CCC(CO)(CCOc3ccccc3)CC2)cc1,x,9,x,3,x,6
O=C(/C=C/c1ccc(-c2ccccc2[N+](=O)[O-])o1)c1ccco1,-58,32,2,20,66*,13
COCc1cc(=O)n2[nH]c(SCc3ccccc3)nc2n1,12,7,0,31*,20,-2
Cc1cccn2c(=O)c(C(=O)NCCCN3CC(C)CC(C)C3)c(O)nc12 (stereo unspecified),x,5,x,7,x,-2
Nc1ccc2c(c1Cl)C(=O)c1ccc(N)c(Cl)c1C2=O,46,x,x,x,87*,x
N#CCSc1nc2cc(C(=O)N3CCCC3)ccc2c(=O)n1Cc1ccccc1,18,4,15,1,19,-8
CC(Oc1ccccc1Cl)C(=O)Nc1ccc(S(=O)(=O)Nc2nccs2)cc1 (stereo unspecified),x,7,x,4,x,4
Cc1cccc(C)c1NC(=O)N1C2CCC1CC(O)(c1cccnc1)C2 (stereo unspecified),-9,5,-4,5,53*,-5
CC(C)Cc1c2c([nH]c(=S)c1C#N)CCCC2,-23,2,-10,9,51*,3
N#CC1=C2SCC(O)(c3ccccc3)N2C(=O)CC1c1cccs1 (stereo unspecified),-2,40,-7,36*,9,20
CCOc1cc(CNc2ccc(N3CCCC3)cc2)cc(Cl)c1OC,6,25,-2,20,76*,8
Cc1cc(C(=O)N/N=C/c2cc(Cl)cc([N+](=O)[O-])c2O)n[nH]1,-106,9,x,8,29,5

# Screening results deposited in PubChem BioAssay by several laboratories.
